PINK1 modulator: modulators of PINK1 expression | PINK1 immunofluorescence, high-content cytometry, 24 h | Potency, µM (series often up to 76.6 µM), actives largely listed as activators | 0.2% of 410,000 active | AID 624263; active means well fitted activation curve with a large enough effect; inconclusive means small, poorly fitted or top-dose-only effect; cell line not stated here; further: nearly all actives have a fitted effect of over 65% in size
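Stable cell line treated 24 h with compounds at 5 concentrations (CCCP controls), then fixed and immunostained for PINK1 plus nuclear and cell stains; PINK1 immunofluorescence quantified by laser-scanning microplate cytometry.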
Sfp PPTase inh: Sfp phosphopantetheinyl transferase inhibition; Biochemical Sfp PPTase activity, qHTS; Potency, µM, usual class: inhibitors; 3.5% of 310,000 active; AID 1490;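 further: the enzyme is Sfp with the accession as filed and its product quenches rhodamine fluorescence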
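Buffer: 50 mM Hepes-Na pH 7.6, 10 mM MgCl2, 0.01% Nonidet P-40, 0.01% BSA. Enzyme 15 nM, pre-exposed to compound 15 min; substrates then added and fluorescence change tracked over 30 min.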
RORgamma inh: inhibitors of mouse ROR gamma transcriptional activity. P51450. Drosophila S2 Gal4-RORgamma UAS-luciferase reporter, 20 h. Potency, µM (series often up to 53.6 µM), most hits filed as inhibitors. 5.4% of 310,000 active; further: nearly all actives have a fitted effect of over 60% in size
Target sequence (P51450 whole entry, looked up, the tested form may be a part): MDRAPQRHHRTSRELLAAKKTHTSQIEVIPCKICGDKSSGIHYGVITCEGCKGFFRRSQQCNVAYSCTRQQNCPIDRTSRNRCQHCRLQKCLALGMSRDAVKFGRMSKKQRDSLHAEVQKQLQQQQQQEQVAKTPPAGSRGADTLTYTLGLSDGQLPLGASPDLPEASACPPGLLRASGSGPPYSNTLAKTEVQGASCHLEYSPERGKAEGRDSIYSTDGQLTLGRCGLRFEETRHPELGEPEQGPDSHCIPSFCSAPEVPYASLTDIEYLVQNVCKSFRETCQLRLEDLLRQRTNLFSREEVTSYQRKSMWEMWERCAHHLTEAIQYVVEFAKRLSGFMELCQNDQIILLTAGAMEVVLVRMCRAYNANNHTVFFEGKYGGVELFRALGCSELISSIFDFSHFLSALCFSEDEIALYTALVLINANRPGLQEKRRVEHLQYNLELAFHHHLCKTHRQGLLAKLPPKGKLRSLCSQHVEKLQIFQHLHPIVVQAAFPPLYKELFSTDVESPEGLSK
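ROR gamma transcriptional activity was tracked as Gal4-UAS luciferase output in stably transfected Drosophila Schneider cells, with compound added 1 hr before 700 uM copper sulfate induction and a 20 hr ambient-temperature incubation.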
Epigenetic reg: regulators of epigenetic silencing causing reporter derepression in mouse cells; murine LDR cells, GFP reporter derepression, 30 h; Potency, µM (titrated, usually from 53.9 µM), hits mostly activators; 0.2% of 280,000 active; further: nearly all actives have a fitted effect of over 60% in size
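GFP-positive cell count by laser-scanning cytometry (objects 20–120 um) after 30 h, 37 C compound exposure of murine LDR cells; reporter is CMV-GFP integrated at a silenced locus, inducible by HDAC or DNMT inhibitors.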
ClpP mod: qHTS Assay for Activators of ClpP | ATP-dependent Clp protease proteolytic subunit (Bacillus subtilis (strain 168)), P80244 | purified B. subtilis ClpP, FRET peptide cleavage, 20 min | Potency, µM (top dose mostly 57.5 µM) | 1.9% of 340,000 active; active means well fitted falling curve with a large enough effect; inconclusive means small, poorly fitted or top-dose-only effect; inactive means no such curve, though single readings can be large or run the other way; further: the source files actives as falling curves though it sought activators and does not explain the sign; nearly all actives have a fitted effect of over 65% in size
Target sequence (P80244 whole entry, looked up): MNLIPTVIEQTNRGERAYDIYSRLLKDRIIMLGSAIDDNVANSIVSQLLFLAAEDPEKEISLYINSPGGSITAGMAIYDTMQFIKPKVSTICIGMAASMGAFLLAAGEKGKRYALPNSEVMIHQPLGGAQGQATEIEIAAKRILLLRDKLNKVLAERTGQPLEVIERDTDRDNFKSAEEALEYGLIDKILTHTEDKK
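Buffer: 100 mM Tris/HCl pH8, 100 mM KCl, 0.05% low protease BSA, 2.5% glycerol, 0.01% Tween-20. ClpP 10 microg/mL final; 20 min RT; delta FRET normalized to ADEP and DMSO controls.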
Gal4-VP16 FLuc: counter-screen for ROR gamma inhibitors: Gal4-VP16 reporter; 3.5% of 310,000 active; AID 2546; Drosophila S2 Gal4-VP16 UAS-luciferase, luminescence, 20 h; Potency, µM (top dose mostly 53.6 µM), most hits filed as inhibitors;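 further: Gal4-VP16 expression switched on by copper sulfate through the metallothionein promoter; nearly all actives have a fitted effect of over 50% in size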
A number is an active result. Shown are actives, neighbours in structure and some others; about 8.1% of the full set was active somewhere. Unless noted, the call rests on the fitted dose curve; in most records, active means well fitted curve in the direction sought with a large enough effect; inconclusive means small, poorly fitted or top-dose-only effect, or another doubt; inactive means no such curve, though single readings can be large; an effect the other way counts as inactive or inconclusive.

Screening CCOC(=O)C(=CNc1ccc(-c2ccco2)c(Cl)c1)C(=O)OCC returned PINK1 modulator inactive, Sfp PPTase inh 28µM, RORgamma inh inactive, Epigenetic reg inactive, ClpP mod inactive and Gal4-VP16 FLuc inactive.
`CCOC(=O)/C(C#N)=C/c1ccc(-c2ccsc2C(=O)OC)o1` gave PINK1 modulator 25.1µM, Sfp PPTase inh inactive, RORgamma inh inactive, Epigenetic reg inactive, ClpP mod inactive and Gal4-VP16 FLuc inactive.
COc1cccc(/C=N/NC(=S)NCc2ccco2)c1OC was read as PINK1 modulator inactive, Sfp PPTase inh inactive, RORgamma inh 3.55µM, Epigenetic reg inactive and Gal4-VP16 FLuc inconclusive.
`CC(=O)c1c(COC(=O)c2cccc(C)c2)nc2ccccc2[n+]1[O-]` gave PINK1 modulator inactive, Sfp PPTase inh inactive, RORgamma inh inactive, Epigenetic reg inactive, ClpP mod inactive and Gal4-VP16 FLuc inactive.
`C/C=C(\CS(=O)(=O)c1ccccc1)S(=O)(=O)c1ccccc1` gave PINK1 modulator inactive, Sfp PPTase inh inactive, RORgamma inh 3.5µM, Epigenetic reg inactive, ClpP mod inactive and Gal4-VP16 FLuc 6.3µM.
Screening COc1ccccc1NC(=O)C1CCN(S(=O)(=O)c2cn(C)cn2)CC1 returned PINK1 modulator inactive, Epigenetic reg inactive and ClpP mod inactive.
For Cn1c(=O)[nH]c(=O)c2c1nc(N1CCCCC1)n2C/C=N/Nc1ccc(C(=O)O)cc1 the results were PINK1 modulator inactive, Sfp PPTase inh inactive, RORgamma inh 7.1µM, Epigenetic reg inactive, ClpP mod inactive and Gal4-VP16 FLuc inconclusive.
Screening CC1CCC(C(=O)NC(C(=O)OCC(=O)c2ccccc2)C(C)C)CC1 (stereo unspecified) returned PINK1 modulator inactive, Epigenetic reg inactive and ClpP mod inactive.
Cc1ccc(/C=C/C(=O)Nc2ccc([N+](=O)[O-])cc2)o1 was read as PINK1 modulator inconclusive, Sfp PPTase inh 14µM, RORgamma inh inactive, Epigenetic reg inactive, ClpP mod inactive and Gal4-VP16 FLuc inactive.
CCOC(=O)C(C(=O)Nc1ccccn1)C1CCCCC1 (stereo unspecified) was read as PINK1 modulator inactive, Sfp PPTase inh inactive, RORgamma inh inactive, Epigenetic reg inactive, ClpP mod 28µM and Gal4-VP16 FLuc inactive.
CCN(CC)c1ccc(/C=N/NC(=O)c2ccco2)c(O)c1 was read as PINK1 modulator inactive, Sfp PPTase inh inactive, RORgamma inh 0.79µM, Epigenetic reg inactive, ClpP mod inactive and Gal4-VP16 FLuc 3.2µM.
Screening O=C(NCc1ccc(Cl)cc1)c1cnc2sc(N3CCCCCC3)nn2c1=O returned PINK1 modulator inactive, Epigenetic reg inactive and ClpP mod inactive.
For C=C(C)C(=O)/C=C/C=C/c1ccccc1 the results were Sfp PPTase inh inactive, RORgamma inh inactive, Epigenetic reg inactive and Gal4-VP16 FLuc inactive.
Screening Cc1ccc(O)c(Sc2cc(C)ccc2O)c1 returned PINK1 modulator inactive, Sfp PPTase inh inactive, RORgamma inh inconclusive, Epigenetic reg inactive, ClpP mod inactive and Gal4-VP16 FLuc 13µM.
`Cc1cccn2c(=S)[nH]nc12` gave PINK1 modulator inactive and ClpP mod inactive.
Screening COc1ccc(CNC(=O)CSc2ncc3c(n2)-c2cc(Cl)ccc2N(Cc2ccccc2)S3(=O)=O)cc1OC returned PINK1 modulator inactive, Epigenetic reg 22µM and ClpP mod inactive.
For Cc1cc(C(=O)CSc2nc3ccccc3[nH]2)c(C)n1CC1CCCO1 (stereo unspecified) the results were PINK1 modulator inactive, Sfp PPTase inh inactive, RORgamma inh inconclusive, Epigenetic reg inactive, ClpP mod inactive and Gal4-VP16 FLuc inconclusive.
S=C(NCc1ccccn1)NN=Cc1ccccn1 was read as PINK1 modulator inactive and ClpP mod inactive.
CCOc1ccc(/C=C(\C#N)C(=O)Nc2sc3c(c2C(=O)OC)CCC3)cc1OC was read as PINK1 modulator inconclusive, Epigenetic reg inactive and ClpP mod inactive.
Screening CCN(CC)C(=O)CSc1nc2c(sc(=S)n2CC)c(=O)n1-c1ccccc1 returned PINK1 modulator inactive, Sfp PPTase inh inactive, RORgamma inh inactive, Epigenetic reg inactive, ClpP mod inactive and Gal4-VP16 FLuc inactive.
Screening COc1cc(OC)c(-c2oc3ccccc3c(=O)c2O)c(OC)c1 returned PINK1 modulator inactive and ClpP mod 28µM.
For Cc1ccc(-c2cc(C(=O)N3N=C(C(F)F)CC3(O)C(F)F)c3ccccc3n2)cc1C (stereo unspecified) the results were PINK1 modulator 10µM, Sfp PPTase inh inactive, RORgamma inh inconclusive, Epigenetic reg inactive, ClpP mod 25µM and Gal4-VP16 FLuc inconclusive.
`C=CCN=c1scc(-c2ccco2)n1/N=C/c1ccc(O)c(O)c1O` gave PINK1 modulator inactive, Sfp PPTase inh 7.1µM, RORgamma inh 3.2µM, Epigenetic reg inactive and Gal4-VP16 FLuc 10µM.
`COc1c(Cl)cnn(-c2ccccc2)c1=O` gave PINK1 modulator inconclusive, Sfp PPTase inh inactive, RORgamma inh inactive, Epigenetic reg inactive, ClpP mod inactive and Gal4-VP16 FLuc inactive.
For Cn1cccc1/C=C1\CCc2ccccc2C1=O the results were PINK1 modulator inactive, Sfp PPTase inh inactive, RORgamma inh 13µM, Epigenetic reg inactive and Gal4-VP16 FLuc inactive.
Screening COc1ccccc1N1CCN(Cc2ccc(Br)o2)CC1 returned PINK1 modulator inactive, Sfp PPTase inh inconclusive, RORgamma inh inactive, Epigenetic reg inactive, ClpP mod inactive and Gal4-VP16 FLuc 20µM.
`Cc1noc(/C=C/c2ccco2)c1S(=O)(=O)N1CCC(C(=O)Nc2ccc(F)c(Cl)c2)CC1` gave PINK1 modulator inconclusive, Epigenetic reg inactive and ClpP mod inactive.
`COc1ccc(OCC(=O)Nc2ccc(-c3nc4cc(C)cc(C)c4o3)cc2)cc1` gave PINK1 modulator inactive, Epigenetic reg inactive and ClpP mod inconclusive.
`CCCC(C(=O)NCc1cccc(Cl)c1)N1Cc2ccccc2C1=O` (stereo unspecified) gave PINK1 modulator inactive, Epigenetic reg inactive and ClpP mod inactive.
CCn1nc(C)c(NC(=O)/C=C/c2ccc(OC)c(COc3ccc(Cl)cc3Br)c2)c1C was read as PINK1 modulator inactive, Sfp PPTase inh inactive, RORgamma inh inactive, Epigenetic reg inconclusive, ClpP mod inactive and Gal4-VP16 FLuc inactive.
Screening Cc1nc2ccccc2n1CC(=O)NCc1ccccc1 returned PINK1 modulator inactive, Sfp PPTase inh inactive, RORgamma inh inactive, Epigenetic reg inactive, ClpP mod inactive and Gal4-VP16 FLuc 6.3µM.

Source: PubChem BioAssay (National Center for Advancing Translational Sciences (NCATS))
